± gives the standard error. Whole data set: some 1,300 sequences, median “fluorescence a.u.” near 38, cut for the highest 2% near 280. For the sample, the highest values were picked, then their nearest neighbours and some sequences at random.
Each sequence was assayed against terminal deoxynucleotidyl transferase (calf thymus) (UniProt P06526) (assay: TdT poly-dT extension signal (Cy3 hybridisation fluorescence, uncapped minus capped) (fluorescence a.u.); higher = more efficient initiation of TdT extension). Conditions: initiator chemistry: L-DNA (mirror-image), free 5'-OH (3'-tethered via HEG linker).
Description: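 All mono- to pentamer D-DNA or L-DNA initiators were made by forward (3'->5') photolithographic in situ synthesis on glass on a hexaethylene glycol linker, leaving a free 5'-OH. Each was made in uncapped and DMTr-dT-capped versions, about 11 replicates each. Arrays were extended with calf thymus TdT (0.2 U/uL), 100 uM dTTP and 0.25 mM CoCl2 for 120 min at 37 C, hybridised with an rA18-Cy3 probe and scanned at 532 nm. The value is the mean uncapped minus the mean capped signal. IDs read 5'->3'. L-DNA is mirror-image; D-DNA 5'-OH initiators were below LOD (no extension).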

Chain of terminal deoxynucleotidyl transferase (calf thymus) (P06526 whole entry): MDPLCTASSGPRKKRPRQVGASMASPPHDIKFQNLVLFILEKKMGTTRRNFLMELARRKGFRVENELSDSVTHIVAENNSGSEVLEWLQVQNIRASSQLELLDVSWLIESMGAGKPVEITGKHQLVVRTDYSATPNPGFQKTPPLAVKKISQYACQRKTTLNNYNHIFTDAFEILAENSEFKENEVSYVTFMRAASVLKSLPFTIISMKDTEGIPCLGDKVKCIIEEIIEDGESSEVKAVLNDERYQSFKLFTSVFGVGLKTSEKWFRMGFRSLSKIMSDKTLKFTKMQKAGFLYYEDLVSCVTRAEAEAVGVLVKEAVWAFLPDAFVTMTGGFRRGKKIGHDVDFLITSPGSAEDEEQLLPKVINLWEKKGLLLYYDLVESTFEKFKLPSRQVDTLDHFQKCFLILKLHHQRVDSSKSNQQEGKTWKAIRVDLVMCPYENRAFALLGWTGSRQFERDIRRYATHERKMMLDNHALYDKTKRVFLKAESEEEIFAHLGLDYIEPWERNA

Sequence	TdT poly-dT extension signal
GTTAC	130 ± 11
GTAG	159 ± 11
TCTCC	117 ± 8.4
TCGAT	152 ± 12
TTCAA	388 ± 29
GGCGC	77.7 ± 6.3
TATCA	160 ± 12
CTTTA	106 ± 9.8
TAAAT	192 ± 18
TTAA	347 ± 25
TTGG	274 ± 21
CCTGG	79.5 ± 7.8
GTAGT	130 ± 11
ACAGT	65.8 ± 8.1
TCCCC	175 ± 17
TTACC	393 ± 30
CTTTG	141 ± 13
GTCGC	137 ± 12
GGGTG	69.1 ± 4.3
TTGGG	335 ± 18
TTAAA	563 ± 39
TATAT	197 ± 14
ATCAA	236 ± 13
GGATC	67.1 ± 5.8

Sequence	TdT poly-dT extension signal
CGAGC	65 ± 6.4
TGCGC	154 ± 12
CATGG	80 ± 9.5
CTAGT	157 ± 12
ATTGT	167 ± 9.2
ATATA	192 ± 12
TTCGC	323 ± 18
TTTTC	242 ± 27
TTTC	280 ± 19
GAGGT	55.2 ± 5.3
CTCGC	146 ± 15
TTTA	271 ± 29
TAAG	161 ± 15
TTCC	293 ± 17
TTTTT	282 ± 18
ATAAG	229 ± 14
TGTCA	114 ± 7.2
TTAAG	495 ± 38
ATTAG	195 ± 19
CTAAA	224 ± 15
CCTA	84.4 ± 13
GACTG	85.6 ± 6.6
CTAAG	215 ± 13
CTCAG	173 ± 11

Sequence	TdT poly-dT extension signal
GGTTA	50.7 ± 4.8
ATCCC	147 ± 16
TTATA	384 ± 22
TTGAG	317 ± 33
ATCAC	188 ± 16
TACTG	153 ± 14
CTCCT	111 ± 9.1
TTAAC	377 ± 27
TATCC	138 ± 13
CTACC	127 ± 19
GAACC	55.9 ± 8.8
CTTGC	107 ± 7.2
CCAC	93 ± 7.6
CTAA	170 ± 12
CTTAT	106 ± 7.6
GTCTG	128 ± 7.3
CTGAG	130 ± 11
TCATT	134 ± 15
GTACT	137 ± 10
CTCAA	147 ± 10
GCTGA	75.3 ± 5.4
TTTCC	270 ± 21
TTCAG	356 ± 32
TTCG	284 ± 31

Sequence	TdT poly-dT extension signal
CTTCA	130 ± 11
AGTGA	57.2 ± 5.7
TTGT	258 ± 19
TTGAC	338 ± 26
GCACG	87 ± 5.5
ATTGG	180 ± 13
ACCAT	97.4 ± 8.9
AATG	74.3 ± 5.6
TTTGC	271 ± 19
TTTTG	293 ± 38
ATACG	188 ± 13
CAGTG	49.3 ± 7.1
TTCCT	286 ± 28
ATCCA	153 ± 10
CTCGA	135 ± 12
CCGGG	82.9 ± 7.7
ACCG	78.2 ± 8
GTGAT	121 ± 12
ACTTT	70.7 ± 5.3
GTCCA	122 ± 10
TTTGT	311 ± 21
TTGAT	314 ± 27
ATAGG	198 ± 12
CTATC	168 ± 13

Sequence	TdT poly-dT extension signal
ACGAA	76.9 ± 4.9
CTCG	124 ± 17
TTTT	223 ± 25
AAAGC	67 ± 7.7
GTTAA	194 ± 15
TTTAG	345 ± 24
TTAGA	396 ± 35
GTAGA	191 ± 19
CTAGA	170 ± 11
GTCAG	161 ± 18
GACGG	117 ± 18
ATGCC	109 ± 15
TTTGA	320 ± 26
TTCCA	299 ± 18
TTCAT	372 ± 18
GTGAC	144 ± 9
ATAAA	276 ± 19
AAAAG	101 ± 8.9
CTTAC	153 ± 14
GAGTG	61 ± 6.3
TTAGT	368 ± 28
TCTC	128 ± 17
TGAGC	147 ± 8.6
TTGAA	339 ± 42

Sequence	TdT poly-dT extension signal
TTGA	270 ± 19
TTCGT	330 ± 27
CTTCG	133 ± 16
ACAAC	92.6 ± 6.6
GTTTT	125 ± 8.3
CCGGA	78.7 ± 10
TTCCC	358 ± 31
CCTAA	98.7 ± 6
TTAGG	444 ± 29
ACCCA	77.1 ± 11
TTACT	396 ± 14
TTTTA	302 ± 24
GTAGG	181 ± 10
CTAGC	134 ± 8.7
ACCCG	76.1 ± 6.5
TTATT	381 ± 16
ATCAT	172 ± 14
GGGCG	83.8 ± 6.6
AGTA	44.2 ± 4.4
TTTAC	344 ± 22
TTAGC	308 ± 15
ATCTG	143 ± 16
CTAAC	201 ± 14
CTGGT	116 ± 6.9

Sequence	TdT poly-dT extension signal
TTTAT	331 ± 24
TTCCG	388 ± 25
TTTCG	286 ± 22
ATCGT	189 ± 13
CTATG	161 ± 12
TTTCA	281 ± 27
TTCT	243 ± 31
ATGAA	175 ± 12
AGCGC	57.8 ± 6.1
CTTAA	181 ± 12
TCTCT	347 ± 200
TGCGA	157 ± 7.9
TTACG	380 ± 28
TTCAC	371 ± 39
TTAT	340 ± 30
TTATG	340 ± 26
CTGGG	141 ± 8.5
GTTGG	144 ± 11
AGCAA	61.2 ± 5.3
GCCTG	90.6 ± 8.8
TTCA	275 ± 22
GTAT	140 ± 12
CTCTA	130 ± 12
ATAGC	182 ± 14

Sequence	TdT poly-dT extension signal
TTCTT	311 ± 24
TTAC	275 ± 24
CTATA	170 ± 13
TTATC	325 ± 29
ACGTC	47.1 ± 4.9
TCCCG	199 ± 19
TCTCA	199 ± 18
ATATG	192 ± 15
GCCGC	93.5 ± 6.3
TTGGA	284 ± 17
GTCTT	128 ± 8
TATC	171 ± 12
ATATC	192 ± 14
TGCC	126 ± 14
GATGC	82.1 ± 9.4
GTCCT	117 ± 9.6
ACTGG	71.1 ± 8.8
CTCGG	158 ± 9.7
GTAAA	239 ± 15
TGCAC	141 ± 11
GTACG	158 ± 12
TAGCC	105 ± 7.2
CTCGT	115 ± 9
TACGA	194 ± 14

Sequence	TdT poly-dT extension signal
GCGGC	73.3 ± 6.8
ACGCG	70.6 ± 6.6
TTTG	264 ± 15
CTACT	152 ± 15
CTAGG	182 ± 8.8
TTTAA	392 ± 18
GTAAC	191 ± 15
CTCAT	130 ± 12
TCGAA	187 ± 8.6
TTACA	344 ± 20
GTAA	143 ± 13
GTCA	95.9 ± 6.2
ATGCT	116 ± 7.5
GTGAA	142 ± 17
ATGGC	127 ± 8.4
TTCTA	312 ± 31
AGTGT	44.6 ± 5.9
CTCCG	127 ± 11
CGGTC	31.7 ± 5.1
ATTAT	152 ± 14
TTCGG	347 ± 20
CCAAG	120 ± 9.5
ATACA	204 ± 18
CGTTT	51.4 ± 5

Sequence	TdT poly-dT extension signal
CAGAG	71.3 ± 6.3
TTCTG	320 ± 24
GTGAG	160 ± 13
GTGTT	100 ± 8.2
AACGG	77.3 ± 5.7
ATATT	201 ± 13
GGAAG	82.2 ± 8.3
TACA	178 ± 8
ATCGA	206 ± 17
ACCA	87.8 ± 9.2
TGTA	126 ± 10
ACTCA	79.4 ± 8.6
TTCGA	367 ± 21
AATTG	77.2 ± 7
CACCG	74.4 ± 8.1
GTATT	158 ± 10
TTAAT	491 ± 32
TAGGA	123 ± 9.3
GTTTA	123 ± 9.7
GTCCG	147 ± 12
CTAAT	206 ± 15
ATGAT	150 ± 9.9
GTACA	152 ± 8.5
GTCGG	178 ± 14

Sequence	TdT poly-dT extension signal
CCACT	90 ± 7.8
CGACA	68.1 ± 4.9
GTACC	143 ± 13
GTCAC	153 ± 10
ATAAT	246 ± 19
AACTT	58.3 ± 8.9
GTTGT	139 ± 8.7
GACCT	77.6 ± 11
TAAAC	191 ± 19
GTGGG	172 ± 9.4
TTTGG	350 ± 26
CTCTT	122 ± 10
AATA	106 ± 9.7
CGCGA	66.2 ± 6
TCCG	221 ± 19
GAGTT	40.6 ± 5.8
TTAG	308 ± 27
GACGC	93 ± 9.5
CTTT	127 ± 17
TCTGA	172 ± 12

— the supplement of paper PMC8291772
